The text below walks through data of PubChem BioAssay (NCATS).

Inconclusive results are not listed. A call without a number means that no potency is given here. Calls of active or inactive are those of the source. Calls come from the whole dose curve; as a rule, active = well fitted inhibition curve with a large enough effect; inconclusive = small, poorly fitted or top-dose-only effect; inactive = flat fitted curve, though single readings scatter.

Sequence of Phospholipid hydroperoxide glutathione peroxidase GPX4 (Homo sapiens) (P36969 whole entry, looked up): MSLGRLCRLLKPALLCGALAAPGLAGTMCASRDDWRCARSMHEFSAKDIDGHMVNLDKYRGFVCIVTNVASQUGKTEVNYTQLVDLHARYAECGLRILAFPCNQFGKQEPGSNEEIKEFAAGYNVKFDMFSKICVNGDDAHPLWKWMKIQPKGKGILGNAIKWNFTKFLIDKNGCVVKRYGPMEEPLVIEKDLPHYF

One assay has as its target Phospholipid hydroperoxide glutathione peroxidase GPX4 (Homo sapiens) (UniProt P36969). Nature of the assay: Primary qHTS Assay for Inhibitors of Recombinant Selenoprotein Glutathione Peroxidase 4 (GPX4) (AID 1845192). Note: nearly all actives have a fitted effect of over 65% in size. The note with it: recombinant GPX4, GR-coupled NADPH fluorescence, 15 min; series mostly up to 50 µM. The method in brief:
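NADPH consumption followed by fluorescence at 340/450 nm, t=0 and after 15 min at room temperature. Reaction started with cumene hydroperoxide (0.5 mM final) after 30 min compound–GPX4 preincubation; final 200 nM GPX4, 100 nM GR, 1 mM GSH, 0.5 mM NADPH.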
For orientation: In qHTS, concentration-response curves come from the screen itself.
In the case of `CC(Cc1ccc(O)cc1)NCC(O)c1cc(O)cc(O)c1` (stereo not given), the Potency entry was “inactive”.
Still for that read-out and setting: the entry for `C#CCOC(=O)C1=CCCN(C)C1` is “inactive”.
Consider `O=C(O)CC[N+](=O)[O-]`, for which the Potency result was “inactive”.
The same measure, in the same setting: the entry for `CC(=O)NCCc1c[nH]c2ccccc12` is “inactive”.
Still for that read-out and setting: the result for `C[C@]12CCC3C(CC[C@H]4C[C@H](O)CC[C@]34C)C1CC[C@@H]2C(=O)CO` (stereo not given in full) reads “inactive”; that for `C[C@@H]1O[C@H](C[N+](C)(C)C)C[C@H]1O`, “inactive”; that for `COc1ccc2c(c[n+](C)c3c4cc5c(cc4ccc23)OCO5)c1OC`, “inactive”.
Regarding `O=C(Cc1ccc(Cl)c(Cl)c1)N1CCCCC1CN1CCCC1` (stereo not given), the Potency entry was “inactive”.
For the compound `CCCN1CCO[C@@H]2c3cc(O)ccc3OC[C@H]21`, the Potency result is “inactive”.
Consider `CC1=NN=C(c2ccc(N)cc2)c2cc3c(cc2C1)OCO3`, for which the Potency entry is “inactive”.
Same read-out and setting: the result for `O=C(N[C@H]1CN2CCC1CC2)c1ccc(Cl)cc1` reads “inactive”; that for `c1ccc(CCCN2CCN(CCOC(c3ccccc3)c3ccccc3)CC2)cc1`, “inactive”; that for `C[N+](C)(C)CC(=O)O`, “inactive”.
Same read-out and setting: the result for `NC(CCP(=O)(O)O)C(=O)O` (stereo not given) reads “inactive”; that for `COc1cc(C(O)CN)ccc1O` (stereo not given), “inactive”; that for `S=C(NC1CCCCC1)N1CCC(c2cnc[nH]2)CC1`, “inactive”.
Same read-out and setting: the result for `CN1C2CCC1CC(OC(=O)c1cc(Cl)cc(Cl)c1)C2` (stereo not given) reads “inactive”; that for `NC(N)=NOCCC(N)C(=O)O` (stereo not given), “inactive”; that for `CC(C)Oc1cccnc1N(C)C1CCN(Cc2ccccc2)CC1`, “inactive”.
Regarding `CC[C@@H](C(N)=O)N1CCCC1=O`, the Potency entry is “inactive”.
Still for that read-out and setting: the entry for `NCCc1c[nH]c2ccc(O)cc12` is “inactive”.
The same measure, in the same setting: the result for `CC(=O)[C@H]1CCC2C3CC[C@H]4C[C@H](O)CC[C@]4(C)C3CC[C@@]21C` (stereo not given in full) reads “inactive”; that for `CCCCc1ccc(C(=O)O)nc1`, “inactive”.
The same measure, in the same setting: the result for `COC(=O)[C@@H](N)CCCN=C(N)N[N+](=O)[O-]` reads “inactive”; that for `NC(=O)CN1CC(O)CC1=O` (stereo not given), “inactive”.
`Clc1cnc(Oc2ccc(Oc3ncc(Cl)cc3Cl)cc2)c(Cl)c1`: the Potency result was “inactive”.
The same measure, in the same setting: the entry for `NC(=NCCC[C@H](N)C(=O)O)N[N+](=O)[O-]` is “inactive”.

The target of a further assay is Luciferin 4-monooxygenase (Photinus pyralis) (UniProt P08659). Nature of the assay: Primary firefly luciferase (FLuc) qHTS assay for identification of artifact compounds. (AID 1845220). Note: nearly all actives have a fitted effect of over 60% in size. The note with it: purified firefly luciferase, luminescence, 5 min; series mostly up to 54.1 µM. The method in brief:
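Compounds sat 15 min at room temperature with 10 uM luciferin and 10 uM ATP (pH 7.6 Tris acetate). Firefly luciferase (10 nM final) was then added, and luminescence was read 5 min later. Data normalized to no-enzyme and DMSO controls were Hill-fitted.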
On to `CC(=O)NCCc1c[nH]c2ccccc12`, for which the outcome is “inactive [at 86.2 µM]”.
As to `O=C(N[C@H]1CN2CCC1CC2)c1ccc(Cl)cc1`, the outcome was inactive.
For `S=C(NC1CCCCC1)N1CCC(c2cnc[nH]2)CC1`, the result was inactive.
